Only some compounds are listed: those with a hit (about 10% of all), similar ones and a draw of the others.
RORgamma inh: blocks mouse ROR gamma transcriptional activity; P51450; Drosophila S2 Gal4-RORgamma UAS-luciferase reporter, 20 h; Potency, µM (titrated, usually from 53.6 µM), without a hit: at the top dose activity change, negative = inhibition, most hits filed as inhibitors; 5.4% of 310,000 active; further: on the % scale 0 is the no-effect control and ±100 the full control effect; nearly all actives have a fitted effect of over 60% in size
Target sequence (P51450 whole entry, looked up, the tested form may be a part): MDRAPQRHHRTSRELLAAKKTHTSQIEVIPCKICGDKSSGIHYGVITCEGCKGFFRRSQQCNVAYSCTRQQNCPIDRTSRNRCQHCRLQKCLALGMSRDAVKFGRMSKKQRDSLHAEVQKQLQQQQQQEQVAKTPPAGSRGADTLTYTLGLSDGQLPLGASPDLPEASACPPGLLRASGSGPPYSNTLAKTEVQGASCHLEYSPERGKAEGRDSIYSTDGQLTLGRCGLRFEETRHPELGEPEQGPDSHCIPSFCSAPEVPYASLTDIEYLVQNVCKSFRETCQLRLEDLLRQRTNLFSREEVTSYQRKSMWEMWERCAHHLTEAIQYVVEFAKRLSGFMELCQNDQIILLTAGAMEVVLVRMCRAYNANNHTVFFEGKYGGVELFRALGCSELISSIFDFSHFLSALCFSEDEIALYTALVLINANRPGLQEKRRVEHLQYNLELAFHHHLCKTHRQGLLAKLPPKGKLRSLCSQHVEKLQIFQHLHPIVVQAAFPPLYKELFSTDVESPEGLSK
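Drosophila Schneider cells stably carrying a metallothionein-driven Gal4 DBD–ROR gamma fusion and a UAS-Photinus luciferase reporter were exposed to compound for 1 hr, then induced with copper sulfate (700 uM final) for 20 hr at ambient temperature before luminescence reading.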
KB-V1 cytotox: KB-V1 MDR subline cytotoxicity | KB-V1 MDR cells viability, CellTiter-Glo, 72 h | Potency, µM (highest dose often 46.1 µM), actives largely listed as cytotoxic | 3.4% of 400,000 active; further: on the % scale 0 is the no-effect control and ±100 the full control effect; nearly all actives have a fitted effect of over 60% in size
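KB-V1 cells (P-gp-expressing MDR subline of KB-3-1) in phenol-red-free DMEM with 10% FBS were exposed to library compounds over a concentration series for 72 h at 37 degrees C. Viability read by CellTiter-Glo luminescence; concentration-effect curves fitted after normalization.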
Gal4-VP16 FLuc: Gal4-VP16 reporter inhibition counter-screen; Drosophila S2 Gal4-VP16 UAS-luciferase, luminescence, 20 h; Potency, µM (doses to about 53.6 µM), without a hit: at the top dose activity, negative = inhibition, most hits filed as inhibitors; 3.5% of 310,000 active;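 further: Gal4-VP16 expression switched on by copper sulfate through the metallothionein promoter; on the % scale 0 is the no-effect control and ±100 the full control effect; nearly all actives have a fitted effect of over 50% in size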
MCF10A rereplic: induces DNA re-replication in MCF 10a normal breast cells. Potency, µM (doses to about 46.1 µM), for inactives: at the top dose activity, positive = re-replication, hits mostly activators. AID 624296. 2.9% of 350,000 active. MCF 10A DNA re-replication, Hoechst nuclear intensity, 48 h; further: % of control where 0% means no effect; nearly all actives have a fitted effect of over 50% in size
KB-3-1 cytotox: KB-3-1 parental cell cytotoxicity; 1.4% of 400,000 active; Potency, µM (highest dose often 46.1 µM), actives largely listed as cytotoxic; KB-3-1 viability, CellTiter-Glo ATP luminescence, 72 h; further: on the % scale 0 is the no-effect control and ±100 the full control effect; nearly all actives have a fitted effect of over 60% in size
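Here the drug-naive KB-3-1 line serves as comparator for MDR sub-line selectivity; cells received compound titrations, 72 h at 37 °C, then CellTiter-Glo readout.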
SW480 rerep: induces DNA re-replication in SW480 colon adenocarcinoma cells; Potency, µM (top dose mostly 46.1 µM), for inactives: at the top dose re-replication activation, actives largely listed as activators; AID 624297; SW480 DNA re-replication, Hoechst DNA content imaging, 48 h; 1.8% of 340,000 active; further: % of control where 0% means no effect; nearly all actives have a fitted effect of over 55% in size
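Hoechst fluorescence of nuclei (405 nm excitation, 500-530 nm emission) measured by plate-scanning imager after 48 hr compound exposure at 37 C; re-replication scored as increased number of nuclei with elevated intensity.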
* marks the source's active call; other numbers are inactive results; i = inactive; ? = inconclusive; · = not tested or not shown; ! = a repeat was not active; [ ] = dose if it differs, or a comment. The call rests on the fitted dose curve; in most records, active means well fitted curve in the direction sought with a large enough effect; inconclusive means small, poorly fitted or top-dose-only effect, or another doubt; inactive means no such curve, though single readings can be large; an effect the other way counts as inactive or inconclusive. Potency means the concentration at half of the fitted maximal effect.

SMILES	RORgamma inh	KB-V1 cytotox	Gal4-VP16 FLuc	MCF10A rereplic	KB-3-1 cytotox	SW480 rerep
CCn1nc(-c2ccccc2)nc2c(=O)n(C)c(=O)nc1-2	0.89µM*	i	1.3µM*	1.5µM*	5.2µM*	?
CC1CCCCC1n1c(-c2cccnc2)n[nH]c1=S (stereo not drawn)	10µM*	i	?	-1%	i	-5%
C[C@]12CC[C@H](O)C[C@H]1CCC1C2CC[C@]2(C)[C@@H](c3ccc(=O)oc3)C[C@H]3O[C@]132 (stereo partly drawn)	9%	?	1%	13µM*	?	?
c1ccc(OCc2ccc(CCCN3CCOCC3)cc2)cc1	-7%	i	-12%	24µM*!	i	3%
CCOC(=O)C(O)(c1ccc(N(C)C(=O)COc2ccccc2)cc1)C(F)(F)F (stereo not drawn)	·	i	·	12%	i	0%
CC1=C2CC3C(CC=C4C[C@@H](O)CC[C@@]43C)[C@@H]2CC[C@]12O[C@@H]1C[C@H](C)CN[C@H]1[C@H]2C (stereo partly drawn)	-18%	·	9%	·	·	·
Cn1c(O)c(/C=N/NC(=O)c2ccncc2)c(=O)n(C)c1=S	0%	i	-11%	9.2µM*	i	8.2µM*
O=Cc1ccc2c(c1)OCO2	0%	·	6%	·	·	·
CC(C)(C)c1ccc(OCC(=O)Nc2ccc(Cl)cc2C(=O)c2ccccc2)cc1	·	i	·	·	i	·
C[C@@H]1O[C@@H](O[C@H]2C[C@@H](O)[C@]3(CO)[C@@H]4C(CC[C@]3(O)C2)[C@@]2(O)CC[C@H](C3COC(=O)C3)[C@@]2(C)C[C@H]4O)[C@H](O)[C@H](O)[C@H]1O (stereo partly drawn)	·	1.8µM*	·	-44%	1.2µM*	?
COc1cc2c(cc1OC)-c1c(OC)c(OC)cc3c1[C@H](C2)N(C)CC3	-7%	13µM*	-18%	13%	?	-1%
Cc1cc(C)nc(/N=C/c2c(O)n(C)c(=O)n(C)c2=O)n1	0%	·	?	·	·	·
Cc1[nH]c2ccccc2c1C(=O)CN1CC=C(c2ccccc2)CC1	36%	i	-3%	18µM*	?	?
CCCN1CCCC2Cc3nc(N)ncc3CC21 (stereo not drawn)	-11%	·	-3%	0%	·	-2%
N#Cc1cc2c(nc1SCC(=O)Nc1cccc(F)c1)C1CCN2CC1	·	10µM*	·	·	?	·
NC1CC2CCCCC2CC1(O)c1ccccc1 (stereo not drawn)	·	i	·	·	i	·
CCC(C(=O)O)C1CCC(C)C(C(C)C(O)C(C)C(=O)C(CC)C2OC3(C=CC(O)[C@@]4(CC[C@](C)(C5CC[C@@](O)(CC)C(C)O5)O4)O3)C(C)CC2C)O1 (stereo partly drawn)	1.8µM*	·	2.2µM*	?	·	?
Cc1ccc(OCCOc2cccc(C=C3C(=O)NC(=O)NC3=O)c2)c(C)c1	7.9µM*	i	4µM*	12%	i	15%
Cc1nnc(NC(=O)c2cccn(Cc3ccccc3F)c2=O)s1	·	i	·	·	i	·
COc1ccc2c(c[n+](C)c3c4cc5c(cc4ccc23)OCO5)c1OC	7.1µM*	·	8.9µM*!	·	·	·
C[C@]12CCC3C(CC[C@]4(O)CC(O)CC[C@@]34C=O)[C@]1(O)CCC2C1=CC(=O)OC1 (stereo partly drawn)	0%	·	-17%	·	·	·
COc1ccc(C(=O)C2CCCN(C3CSCCSC3)C2)c(OC)c1 (stereo not drawn)	?	i	-4%	17%	i	?
CC(Cc1ccc(C(C)(C)C)cc1)CN1CCCCC1 (stereo not drawn)	-7%	·	-2%	·	·	·
Cc1ncc2n1-c1ccc(Cl)cc1C(c1ccccc1F)=NC2O (stereo not drawn)	-44%	·	7%	·	·	·
C=CC=O	-5%	·	-22%	·	·	·
SMILES	RORgamma inh	KB-V1 cytotox	Gal4-VP16 FLuc	MCF10A rereplic	KB-3-1 cytotox	SW480 rerep
Cc1cc([N+](=O)[O-])c2ccccc2[n+]1[O-]	?	0.52µM*	3.5µM*	16µM*	0.92µM*	15µM*
CCOc1ccc(-c2nc3ccc(-c4nc5ccc(N6CCN(C)CC6)cc5[nH]4)cc3[nH]2)cc1	2.2µM*	·	?	·	·	·
O=C1NC(=O)C(=Cc2ccc(Sc3ccccc3)o2)C(=O)N1	-20%	?	?	?	i	?
C[C@@H]1O[C@@H](O[C@H]2CC[C@]3(C=O)C4CC[C@]5(C)[C@@H](C6=CC(=O)OC6)CC[C@]5(O)[C@@H]4CC[C@]3(O)C2)[C@H](O)[C@H](O)[C@H]1O (stereo partly drawn)	0%	·	-6%	·	·	·
CC/C=C\C/C=C\C/C=C\C/C=C\C/C=C\CCCC(=O)NC(C)C(=O)O (stereo not drawn)	3%	·	3%	·	·	·
Cc1cc(C)cc(C(=O)OC2CC3CCC(C2)N3C)c1 (stereo not drawn)	10%	·	11%	?	·	-5%
COc1ccc(OC)c([C@H](O)[C@H](C)N)c1	-1%[16.9 µM]	·	-3%[17 µM]	·	·	·
c1ccc(-c2cc3c(nc2-c2ccccc2)CCNC3)cc1	-10%[10 µM]	·	-11%[10 µM]	·	·	·
CC1=CC(c2ccccc2)NC(=S)N1 (stereo not drawn)	11µM*	i	?	5%	i	·
CN(C)[C@@H](Cc1ccccc1)c1ccccc1	-2%	·	0%	10%	·	1%
CN(C)CCO	30%	·	2%	·	·	·
CC(C)(C)n1cccc1/C=C1\C(=O)NC(=O)N(c2ccccc2)C1=O	-21%	i	-3%	12%	i	6%
C/C(=N\NC(=O)c1ccccc1O)c1c(O)n(Cc2ccccc2)c(=O)[nH]c1=O	16µM*	i	-16%	0%	i	-3%
N#Cc1ccccc1Cn1cc(C(=O)c2cccs2)c2ccccc21	?	?	0%	3%	i	-2%
COC(=O)C(O)(c1ccc(NC(=S)NC(=O)c2ccccc2)cc1)C(F)(F)F (stereo not drawn)	10µM*	i	?	?	i	?
CCOc1ccc2cc(C#N)c(=O)oc2c1	7%	·	-3%	·	·	·
CCOP(=S)(OCC)Oc1ncn(-c2ccccc2)n1	2%	·	?	·	·	·
COCOC1CCC2C3CCC4=CC(=O)CCC4=C3C=CC12C (stereo not drawn)	·	?	·	-1%	i	0%
C[C@]12CC[C@H]3C(CCC4(O)CC(O)CC[C@]34C=O)C1=CC[C@H]2c1ccc(=O)oc1 (stereo partly drawn)	-10%	i	-1%	20%	23µM*	?
COc1ccc2[nH]cc(CCN)c2c1	4%	i	-15%	2%	i	-8%
COC(=O)/C(C)=C\CC12OC(C)(C)C3CC(C=C4C(=O)c5c(OC)c6c(c(CC=C(C)C)c5OC431)OC(C)(CCC=C(C)C)C=C6)C2=O (stereo not drawn)	?	·	-1%	·	·	·
CC[C@H](C)[C@@H](C(=O)N1CCCC1c1nccs1)N(C)C(=O)[C@H](CC(C)C)N(C)C(=O)[C@H](Cc1ccc(OC)cc1)N(C)C(=O)/C=C(\C)OC (stereo partly drawn)	·	i	·	?	i	21µM*

Bioassay records: PubChem, National Center for Advancing Translational Sciences (NCATS)
